# PubChem BioAssay (NCATS)
# Several values for one entry are separate records, joined by “and”; a condition that tells them apart may be missing. Equal values may be shown once. Values without a mark were called inactive. Inconclusive results are not listed. A call without a number means that no potency is given here. More than one record can exist for a structure, and the calls need not agree. Activity calls are given as the source filed them. Unless noted, the call rests on the fitted dose curve; in most records, active means well fitted curve in the direction sought with a large enough effect; inconclusive means small, poorly fitted or top-dose-only effect, or another doubt; inactive means no such curve, though single readings can be large; an effect the other way counts as inactive or inconclusive.
# How the values were obtained:
# MKL-2 = assay: qHTS assay to identify novel small-molecules to repurpose for Merkel cell carcinoma treatment (AID 1296009); settings: MCC and control cell lines, CellTiter-Glo viability, 72 h; series mostly up to 46 µM; further: nearly all actives have a fitted effect of over 60% in size
# Method in brief: (§1)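 Luminescence from CellTiter-Glo, read 10 min after addition at room temperature, reported viability following a 72 hr, 37 degree celsius treatment with NPC or MIPE compounds in titration; values normalized to plate controls.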
# UISO = assay: as above; settings: MCC and control cell lines, CellTiter-Glo viability, 72 h; series mostly up to 46 µM
# Method in brief: as §1
# WaGa = assay: as above; settings: MCC and control cell lines, CellTiter-Glo viability, 72 h; series mostly up to 46 µM
# Method in brief: as §1
# C33A = assay: Primary qHTS to identify gynecologic anti-cancer compounds using libraries of approved drugs and bioactive compounds (AID 1345084); settings: Gynecologic cancer cell panel viability, ATPlite luminescence, 48 h; series mostly up to 57.5 µM; further: nearly all actives have a fitted effect of over 55% in size; further: potency means the concentration at half of the fitted maximal effect
# Method in brief: (§2)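 Measured: luminescence after ATPlite addition (15 min, RT). Exposure: 48 h, 37 C, 5% CO2.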
# CAOV3 = assay: as above; settings: Gynecologic cancer cell panel viability, ATPlite luminescence, 48 h; series mostly up to 57.5 µM
# Method in brief: as §2
# CASKI = assay: as above; settings: Gynecologic cancer cell panel viability, ATPlite luminescence, 48 h; series mostly up to 57.5 µM
# Method in brief: as §2
# Es-2 = assay: as above; settings: Gynecologic cancer cell panel viability, ATPlite luminescence, 48 h; series mostly up to 57.5 µM
# Method in brief: as §2
# HeLa = assay: as above; settings: Gynecologic cancer cell panel viability, ATPlite luminescence, 48 h; series mostly up to 57.5 µM
# Method in brief: as §2
# Hek293T = assay: as above; settings: Gynecologic cancer cell panel viability, ATPlite luminescence, 48 h, control line for the selectivity index; series mostly up to 57.5 µM
# Method in brief: as §2
# JEG-3 = assay: as above; settings: Gynecologic cancer cell panel viability, ATPlite luminescence, 48 h; series mostly up to 57.5 µM
# Method in brief: as §2
# OV90 = assay: as above; settings: Gynecologic cancer cell panel viability, ATPlite luminescence, 48 h; series mostly up to 57.5 µM
# Method in brief: as §2
# PA-1 = assay: as above; settings: Gynecologic cancer cell panel viability, ATPlite luminescence, 48 h; series mostly up to 57.5 µM
# Method in brief: as §2
# Tov-21-G = assay: as above; settings: Gynecologic cancer cell panel viability, ATPlite luminescence, 48 h; series mostly up to 57.5 µM
# Method in brief: as §2
# Tov112D = assay: as above; settings: Gynecologic cancer cell panel viability, ATPlite luminescence, 48 h; series mostly up to 57.5 µM
# Method in brief: as §2
# astro = assay: Drug repurposing screens with cells derived from glioblastoma tumor samples (AID 1345199); settings: viability, ATP luminescence, 48 h; series mostly up to 45.9 µM; further: nearly all actives have a fitted effect of over 40% in size; further: potency means the concentration at half of the fitted maximal effect
# Method in brief: (§3)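 Primary testing used CD133+ neurospheres from four GBM patients, seven concentrations, 48 h exposure and ATP-based viability; confirmation added three slower-growing patient lines.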
# SKOV3 = assay: Primary qHTS to identify gynecologic anti-cancer compounds using libraries of approved drugs and bioactive compounds (AID 1345084); settings: Gynecologic cancer cell panel viability, ATPlite luminescence, 48 h; series mostly up to 57.5 µM; further: nearly all actives have a fitted effect of over 55% in size; further: potency means the concentration at half of the fitted maximal effect
# Method in brief: as §2
# [1] = Drug repurposing screens with cells derived from glioblastoma tumor samples (AID 1345199); settings: GBM patient neurospheres viability, ATP luminescence, 48 h; further: nearly all actives have a fitted effect of over 40% in size; further: potency means the concentration at half of the fitted maximal effect
# Method in brief: as §3
# [2] = biological target: Nuclear receptor subfamily 1 group I member 2 (Rattus norvegicus) (UniProt Q9R1A7); assay: qHTS assay for small molecule activators of the rat pregnane X receptor (rPXR) signaling pathway (AID 651751; call rule not given here); settings: rPXR reporter cells, luciferase (One-Glo), 24 h
# [3] = at 45.9 µM (top of the series), tumour line B
# [4] = at 45.9 µM (top of the series), tumour line D
# [5] = at 46 µM (top of the series), tumour line A
# [6] = at 46.1 µM (top of the series), tumour line C
# Chain of Nuclear receptor subfamily 1 group I member 2 (Rattus norvegicus) (Q9R1A7 whole entry, looked up): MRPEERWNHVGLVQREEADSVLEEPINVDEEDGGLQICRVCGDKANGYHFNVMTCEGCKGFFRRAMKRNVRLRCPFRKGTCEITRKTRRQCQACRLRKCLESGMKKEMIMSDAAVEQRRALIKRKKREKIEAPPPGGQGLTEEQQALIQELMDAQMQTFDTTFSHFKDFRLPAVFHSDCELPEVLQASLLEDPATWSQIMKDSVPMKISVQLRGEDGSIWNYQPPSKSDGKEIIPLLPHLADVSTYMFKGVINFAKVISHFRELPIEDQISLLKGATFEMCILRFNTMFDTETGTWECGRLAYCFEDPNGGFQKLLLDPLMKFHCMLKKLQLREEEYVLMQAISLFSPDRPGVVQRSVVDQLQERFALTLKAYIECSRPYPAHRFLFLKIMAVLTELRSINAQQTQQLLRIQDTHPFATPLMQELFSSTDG
compound,measurement,setting,value
COc1ccc(S(=O)(=O)Nc2nnc(CC(C)C)s2)cc1,Potency,MKL-2,inactive
same,Potency,UISO,inactive
same,Potency,WaGa,inactive
same,Potency,C33A,inactive
same,Potency,CAOV3,inactive
same,Potency,CASKI,inactive
same,Potency,Es-2,inactive
same,Potency,HeLa,inactive
same,Potency,Hek293T,inactive
same,Potency,JEG-3,inactive
same,Potency,OV90,inactive
same,Potency,PA-1,inactive
same,Potency,Tov-21-G,inactive
same,Potency,Tov112D,inactive
same,Potency,astro,inactive
O=c1cc(CO)occ1O,Potency,MKL-2,inactive
same,Potency,UISO,inactive
same,Potency,WaGa,inactive
same,Potency,C33A,inactive
same,Potency,CASKI,inactive
same,Potency,Es-2,inactive
same,Potency,HeLa,inactive
same,Potency,Hek293T,inactive
same,Potency,JEG-3,inactive
same,Potency,OV90,inactive
same,Potency,PA-1,inactive
same,Potency,SKOV3,inactive
same,Potency,Tov-21-G,inactive
same,Potency,Tov112D,inactive
same,"activity, negative = cell killing",[1]; [3],-1.08% and -4.58%
same,"activity, negative = cell killing",[1]; [4],14.9% and -7.17%
same,"activity, negative = cell killing",[1]; [5],-25.5% and -9.07%
same,"activity, negative = cell killing",[1]; [6],-15.8% and 18.8%
same,Potency,astro,inactive
CCCCCCCCCCCCCCCC(=O)NCCO,Potency,MKL-2,inactive
same,Potency,UISO,inactive
same,Potency,WaGa,inactive
same,Potency,C33A,inactive
same,Potency,CASKI,inactive
same,Potency,Es-2,inactive
same,Potency,HeLa,inactive
same,Potency,Hek293T,inactive
same,Potency,JEG-3,inactive
same,Potency,OV90,inactive
same,Potency,PA-1,inactive
same,Potency,Tov-21-G,inactive
same,Potency,Tov112D,inactive
same,"activity, negative = cell killing",[1]; [3],0.41%
same,"activity, negative = cell killing",[1]; [4],-8.68%
same,"activity, negative = cell killing",[1]; [5],-19.5%
same,"activity, negative = cell killing",[1]; [6],-10.8%
same,Potency,astro,inactive
C[C@H](NC(CCc1ccccc1)C(=O)O)C(=O)N1CCC[C@H]1C(=O)O (stereo partly drawn),Potency,MKL-2,inactive
same,Potency,UISO,inactive
same,Potency,WaGa,inactive
same,Potency,C33A,inactive
same,Potency,CAOV3,inactive
same,Potency,CASKI,inactive
same,Potency,HeLa,inactive
same,Potency,Hek293T,inactive
same,Potency,JEG-3,inactive
same,Potency,OV90,inactive
same,Potency,PA-1,inactive
same,Potency,SKOV3,inactive
same,Potency,Tov-21-G,inactive
same,Potency,Tov112D,inactive
same,"activity, negative = cell killing",[1]; [3],-5.92%
same,"activity, negative = cell killing",[1]; [4],1.9%
same,"activity, negative = cell killing",[1]; [5],-1.54%
same,"activity, negative = cell killing",[1]; [6],-2.05%
same,Potency,astro,inactive
CN(C)CCCO[C@@H]1[C@H]2OC(C)(C)O[C@H]2O[C@@H]1C(O)CO (stereo partly drawn),Potency,MKL-2,inactive
same,Potency,UISO,inactive
same,Potency,WaGa,inactive
same,Potency,C33A,inactive
same,Potency,CASKI,inactive
same,Potency,Es-2,inactive
same,Potency,HeLa,inactive
same,Potency,JEG-3,inactive
same,Potency,OV90,inactive
same,Potency,PA-1,inactive
same,Potency,SKOV3,inactive
same,Potency,Tov-21-G,inactive
same,Potency,Tov112D,inactive
same,Potency,astro,inactive
CC[C@@]1(c2ccccc2)NC(=O)N(C)C1=O,Potency,MKL-2,inactive
same,Potency,UISO,inactive
same,Potency,WaGa,inactive
same,Potency,C33A,inactive
same,Potency,CASKI,inactive
same,Potency,Es-2,inactive
same,Potency,HeLa,inactive
same,Potency,Hek293T,inactive
same,Potency,JEG-3,inactive
same,Potency,OV90,inactive
same,Potency,PA-1,inactive
same,Potency,SKOV3,inactive
same,Potency,Tov-21-G,inactive
same,Potency,Tov112D,inactive
same,"activity, negative = cell killing",[1]; [3],-13.7%
same,"activity, negative = cell killing",[1]; [4],-9.17%
same,"activity, negative = cell killing",[1]; [6],9.18%
same,Potency,astro,inactive
O=S(=O)(O)NC1CCCCC1,Potency,MKL-2,inactive
same,Potency,UISO,inactive
same,Potency,WaGa,inactive
same,Potency,C33A,inactive
same,Potency,CASKI,inactive
same,Potency,Es-2,inactive
same,Potency,HeLa,inactive
same,Potency,Hek293T,inactive
same,Potency,JEG-3,inactive
same,Potency,OV90,inactive
same,Potency,PA-1,inactive
same,Potency,SKOV3,inactive
same,Potency,Tov-21-G,inactive
same,Potency,Tov112D,inactive
same,"activity, negative = cell killing",[1]; [3],-10.5%
same,"activity, negative = cell killing",[1]; [4],-5.78%
same,"activity, negative = cell killing",[1]; [5],-19.1%
same,Potency,astro,inactive
same,max response,[2],1.16%
C[C@]12CC[C@@H]3c4ccc(O)cc4CC[C@H]3[C@@H]1CC[C@@H]2OC(=O)CCC1CCCC1,Potency,MKL-2,inactive
same,Potency,UISO,inactive
same,Potency,WaGa,inactive
same,Potency,C33A,inactive
same,Potency,CASKI,inactive
same,Potency,Es-2,inactive
same,Potency,HeLa,10 µM (active) and 20 µM (active)
same,Potency,Hek293T,inactive
same,Potency,JEG-3,inactive
same,Potency,OV90,inactive
same,Potency,PA-1,inactive
same,Potency,SKOV3,inactive
same,Potency,Tov-21-G,inactive
same,Potency,Tov112D,inactive
same,"activity, negative = cell killing",[1]; [6],-26.4% and -9.85%
same,Potency,[1]; tumour line A,7.94 µM (active) and 22.4 µM (active)
same,Potency,[1]; tumour line B,35.5 µM (active)
same,Potency,[1]; tumour line D,35.5 µM (active) and 20 µM (active)
CCCc1c(OCCCCc2nn[nH]n2)ccc(C(C)=O)c1O,Potency,MKL-2,inactive
same,Potency,UISO,inactive
same,Potency,WaGa,inactive
same,Potency,C33A,inactive
same,Potency,CAOV3,inactive
same,Potency,CASKI,inactive
same,Potency,Es-2,inactive
same,Potency,HeLa,inactive
same,Potency,Hek293T,inactive
same,Potency,JEG-3,inactive
same,Potency,OV90,inactive
same,Potency,PA-1,inactive
same,Potency,SKOV3,inactive
same,Potency,Tov-21-G,inactive
same,Potency,Tov112D,inactive
same,Potency,astro,25.1 µM (active)
same,max response,[2],-2.11%
Nc1cc(=O)[nH]c(N)n1,Potency,MKL-2,inactive
same,Potency,UISO,inactive
same,Potency,WaGa,inactive
same,Potency,C33A,inactive
same,Potency,CAOV3,inactive
same,Potency,Es-2,inactive
same,Potency,HeLa,inactive
same,Potency,Hek293T,inactive
same,Potency,JEG-3,inactive
same,Potency,OV90,inactive
same,Potency,SKOV3,inactive
same,Potency,Tov-21-G,inactive
same,Potency,Tov112D,inactive
same,"activity, negative = cell killing",[1]; [3],1%
same,"activity, negative = cell killing",[1]; [4],-2.29%
same,"activity, negative = cell killing",[1]; [5],-24.4%
same,"activity, negative = cell killing",[1]; [6],6.18%
same,Potency,astro,inactive
CC(=O)Nc1ccc(/C=N/NC(N)=S)cc1,Potency,MKL-2,inactive
same,Potency,UISO,inactive
same,Potency,WaGa,inactive
same,Potency,C33A,inactive
same,Potency,CASKI,inactive
same,Potency,Es-2,inactive
same,Potency,HeLa,inactive
same,Potency,Hek293T,inactive
same,Potency,JEG-3,inactive
same,Potency,OV90,inactive
same,Potency,PA-1,inactive
same,Potency,Tov-21-G,inactive
same,Potency,Tov112D,inactive
same,"activity, negative = cell killing",[1]; [3],-6.76% and -4.79%
same,"activity, negative = cell killing",[1]; [4],-13.7% and -15.9%
same,"activity, negative = cell killing",[1]; [5],-28.2%
same,"activity, negative = cell killing",[1]; [6],-27.6% and -20.2%
same,Potency,astro,inactive
